Test [1] in a line: qHTS assay for small molecule agonists of the p53 signaling pathway (AID 651631; calls by dose curve; note: nearly all actives have a fitted effect of over 15% in size; note: potency is the fitted concentration of half-maximal effect). In short, it runs like this: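 HCT-116 cells carrying a stable p53 response element–beta-lactamase reporter were plated, rested 5 h at 37 °C, then exposed to compound in DMSO for 16 h at 37 °C; reporter activity was read as FRET substrate fluorescence after 2 h at room temperature.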
Test [2] is described as follows: qHTS assay for small molecules that induce genotoxicity in human embryonic kidney cells expressing luciferase-tagged ATAD5 (AID 651632). Note: nearly all actives have a fitted effect of over 15% in size. Note: potency is the fitted concentration of half-maximal effect. In short, it runs like this:
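Genotoxicity read-out via ATAD5-luciferase: HEK293T cells, 16 hr compound incubation at 37C, Amplite detection.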
A general note: In qHTS, concentration-response curves come from the screen itself.

Test [3] in a line: qHTS assay for small molecules that induce genotoxicity in human embryonic kidney cells expressing luciferase-tagged ATAD5 - cell viability (AID 651634; calls by dose curve; note: nearly all actives have a fitted effect of over 25% in size; note: potency is the fitted concentration of half-maximal effect). A digest of the protocol: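 Live-cell protease activity (CellTiter-Fluor, fluorescence) indicates viability. HEK293T cells with luciferase-tagged ATAD5; 15.5 hr compound treatment at 37C.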
Test [4] is described as follows: qHTS assay for small molecule disruptors of the mitochondrial membrane potential - cell viability (AID 720634; calls by dose curve; note: nearly all actives have a fitted effect of over 20% in size; note: potency is the fitted concentration of half-maximal effect). A digest of the protocol: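 Human hepatoma HepG2 cells were treated for 1 hr with test chemicals, then given m-MPI dye and CellTiter-Glo. Cell viability reflects luminescence proportional to cellular ATP.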
Test [5] can be described thus: qHTS assay to test for compound auto fluorescence at 590 nm (red) in HepG2 cells (AID 720674). A digest of the protocol: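 Rose Bengal sodium served as the red fluorophore standard. HepG2 monolayers (overnight attachment, MEM with 10% FBS) were exposed to test compounds for 1 hr at 37 C and read at Ex 540/Em 590 nm.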
Test [6] in a line: qHTS assay to test for compound auto fluorescence at 535 nm (green) in HepG2 cells (AID 720675).
Test [7] can be described thus: qHTS assay to test for compound auto fluorescence at 460 nm (blue) in HEK293 cells (AID 720678). In short, it runs like this: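 HEK293, 2,000 cells/well, 10% dialyzed FBS; attach 4-5 hr 37C; pin compound or DMSO; o/n 37C/5% CO2; fluorescence 405/460 nm; triamterene-equivalent units.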
Test [8] in a line: qHTS assay for small molecule agonists of the p53 signaling pathway - cell viability (AID 651633; calls by dose curve; note: nearly all actives have a fitted effect of over 30% in size; note: potency is the fitted concentration of half-maximal effect). In short, it runs like this:
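p53RE-bla cells, seeded at 4,000 per well and rested 5 h at 37 C/5% CO2, received compounds in DMSO for 16 h at 37 C. CellTiter-Glo was then added, and luminescence was read after 30 min at room temperature to gauge cytotoxicity.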

Test [9] in a line: qHTS assay to test for compound auto fluorescence at 590 nm (red) in HEK293 cells (AID 720679). A digest of the protocol: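 Intensity at 540nm excitation and 590nm emission is reported as Rose Bengal sodium-equivalent autofluorescence. Measurements followed overnight exposure (37C, 5% CO2) of HEK293 cells, 2,000 per well, to 23 nL compound.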
Test [10] is described as follows: qHTS assay for small molecule disruptors of the mitochondrial membrane potential (AID 720635). Note: potency is the fitted concentration of half-maximal effect. A digest of the protocol: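 HepG2 cells (2,000/well) attached overnight at 37C, then took compound for 1 hr at 37C, 5% CO2. Mito-MPS dye was added for 30 min; fluorescence was read at 490/535 nm (monomers) and 540/590 nm (aggregates).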

Where “and” joins values, the source holds several entries; their conditions need not be identical. Equal entries are not always repeated. Results filed as inconclusive are left out. Calls of active or inactive are those of the source. Unless noted, calls come from the whole dose curve; as a rule, active = well fitted curve in the direction sought with a large enough effect in the repeat runs; inconclusive = weak or mixed curves; inactive = no such curve, though single readings can be large; an effect the other way counts as inactive or inconclusive.
% is set by controls: 0 for no effect and ±100 for the full control effect.

As to `O=C(CCCCCCCCC#CI)Oc1ccccc1`, the Potency result in test [1], in test [2], in test [3], in [4] and in test [7] was “inactive” in each case. In addition, the outcome in test [5] and in [6] was inactive.

Take `Cc1nc2ccccn2c(=O)c1CCN1CCC(C(=O)c2ccc(F)cc2)CC1`: the Potency entry in test [1], in [2], in test [8], in [3] and in [7] was “inactive” throughout. The compound was called inactive in test [5], in test [6] and in test [9].

In the case of `CCCCOC(=O)CCS`, the Potency entry in test [1], in [2], in test [8], in [3] and in test [7] was “inactive” each time. Besides, the call in test [5] and in [6] was inactive.

As for `O=C(O)c1cccc(O)c1`, the Potency result in test [1], in test [2], in test [3], in test [4], in test [10] and in test [7] was “inactive” each time. Moreover, the outcome in test [5], in [6] and in [9] was inactive.

Take `Cc1ccccc1N1C(=O)c2cc(S(N)(=O)=O)c(Cl)cc2NC1C` (centres undefined): the Potency result in test [1], in test [2], in test [3], in test [4], in test [10] and in [7] was “inactive” throughout. The call in [5], in test [6] and in test [9] was inactive.

In the case of `COc1ccccc1N=Nc1c(S(=O)(=O)O)cc2cc(S(=O)(=O)O)cc(NC(C)=O)c2c1O`, the Potency result in [1], in [2], in test [8] and in test [7] was “inactive” throughout. The Potency in test [3] is 28.8 µM (active). The result in test [5], in test [6] and in [9] was inactive.

Regarding `N#C/C(=C1\SCC(c2ccccc2Cl)S1)n1ccnc1` (centres undefined), the Potency entry in [1], in test [2], in test [3], in [4], in test [10] and in test [7] was “inactive” in each case. Besides, the call in test [5], in [6] and in [9] was inactive.

As for `Cc1nc2ccccc2s1`, the Potency result in test [1], in test [2], in test [3], in [4], in test [10] and in test [7] was “inactive” throughout. For the same compound, the call in [5] and in test [6] was inactive.

As to `CCCCC/C(=C\c1ccccc1)CO`, the Potency result in test [1], in test [2], in test [8], in test [3] and in test [7] was “inactive” in each case. In addition, the Potency in test [10] is 30.3 µM (active). The call in test [6] and in test [9] was inactive.

With `O=C(Nc1ccc([N+](=O)[O-])cc1)Nc1ccc([N+](=O)[O-])cc1`, the Potency result in test [1], in test [2], in test [3], in test [4] and in [7] was “inactive” each time. The Potency in test [10] is 0.422 µM (active). The call in test [5], in [6] and in test [9] was inactive.

As to `O=S1OCCO1`, the Potency entry in test [1], in test [2], in test [8], in test [3] and in test [7] was “inactive” throughout. Further, the result in test [5], in test [6] and in test [9] was inactive.

For the compound `CCCCCC=CCC=CCCCCCCCC(=O)OCC`, the Potency entry in test [1], in test [2], in test [8], in test [3], in test [10] and in test [7] was “inactive” in each case. Besides, the compound was classed as inactive in [5], in [6] and in test [9].

Regarding `CCC(C(=O)OCCOCCN(CC)CC)c1ccccc1` (centres undefined), the Potency entry in test [1], in test [2], in [3], in [4], in test [10] and in test [7] was “inactive” each time. Further, the call in test [5], in [6] and in test [9] was inactive.

On to `CC1CC(O)CC(C)(C)C1` (centres undefined), for which the Potency entry in [1], in test [2], in [8], in test [3], in test [10] and in test [7] was “inactive” in each case. Further, the compound was classed as inactive in test [6].

`Cc1oncc1C(=O)Nc1ccc(C(F)(F)F)cc1`: the Potency entry in test [1], in test [3] and in [7] was “inactive” throughout. Further, the Potency was 5.07 µM (active) and 2.73 µM (active) in test [2]; 61.1 µM (active) in test [4]; 10.1 µM (active) and 7.7 µM (active) in test [10]. The result in test [5], in [6] and in [9] was inactive.

Take `CC(C)C(=O)O`: the Potency result in [1], in test [2], in test [8], in test [3] and in [7] was “inactive” each time. Besides, the outcome in test [5], in test [6] and in test [9] was inactive.

`O=C(CCCN1CCC(O)(c2ccc(Br)cc2)CC1)c1ccc(F)cc1`: the Potency result in test [1], in test [2], in [8] and in test [3] was “inactive” each time. Moreover, in test [5], the fluorescence, relative to Rose Bengal is 0.666% [at 18.6 µM] (inactive). Besides, the fluorescence, % of fluorescein control in [6] was 0.0047% [at 18.6 µM] (inactive). Besides, the fluorescence, % of triamterene in test [7] is -0.176% [at 18.6 µM] (inactive). Further, the fluorescence, % of fluorescent control in test [9] is -0.139% [at 18.6 µM] (inactive).

For the compound `c1cnc2c(n1)CCCC2`, the Potency entry in test [1], in [2], in test [8], in test [4] and in test [7] was “inactive” in each case. For the same compound, the compound was called inactive in test [6] and in test [9].

Turning to `CC(=O)Oc1ccc(C(=C2CCCCC2)c2ccc(OC(C)=O)cc2)cc1`, the Potency entry in test [1], in [2], in test [3], in test [4], in [10] and in test [7] was “inactive” each time. Also, the result in test [5] and in [6] was inactive.

Consider `Fc1ccccc1[C@@H](F)COC1CCC(Nc2ncnc3[nH]ncc23)CC1` (some centres undefined), for which the Potency entry in test [1], in test [2], in test [8], in test [4] and in test [7] was “inactive” in each case. In addition, the Potency in [10] was 2.73 µM (active). The compound was classed as inactive in [5] and in [6].

As to `Nc1nc(Cl)nc2c1ncn2[C@@H]1O[C@H](CO)[C@@H](O)[C@@H]1F`, the figures for the Potency in test [1] and in test [8] were 0.0841 µM (active) and 0.133 µM (active), respectively. For the same compound, the Potency result in [3], in test [4] and in [7] was “inactive” each time. Further, the compound was classed as inactive in test [5], in [6] and in [9].

On to `C=CC(=C)CCCC(C)(C)OC(C)=O`, for which the Potency result in test [2], in test [8], in [3], in [4], in [10] and in [7] was “inactive” in each case. In addition, the result in [6] and in [9] was inactive.

`CC(=O)[C@H]1CC[C@H]2[C@@H]3C[C@H](C)C4=CC(=O)CC[C@]4(C)[C@H]3[C@@H](O)C[C@]12C`: the Potency entry in [1], in [2], in test [3] and in [4] was “inactive” each time. In addition, the fluorescence, relative to Rose Bengal in test [5] was 0.133% [at 18.6 µM] (inactive). In [6], the fluorescence, % of fluorescein control is -0.105% [at 18.6 µM] (inactive). The fluorescence, % of triamterene in [7] is -0.0231% [at 18.6 µM] (inactive). In test [9], the fluorescence, % of fluorescent control is -0.987% [at 18.6 µM] (inactive).

Regarding `C=CC(C)(C)CC(=O)OC`, the Potency entry in test [2], in test [8], in test [3], in test [4] and in test [7] was “inactive” in each case. Also, the call in test [5], in test [6] and in test [9] was inactive.

With `CC(Cl)C(Cl)Cl` (centres undefined), the Potency entry in [2], in [8], in test [3], in test [4], in test [10] and in test [7] was “inactive” throughout. The compound was called inactive in [5] and in test [6].

Turning to `Cc1c(C(=O)NN2CCCCC2)nn(-c2ccc(Cl)cc2Cl)c1-c1ccc(Cl)cc1`, the Potency entry in test [2], in test [3], in [4] and in test [7] was “inactive” in each case. In addition, the Potency in test [8] and in [10] was 23.7 µM (active) in each case. The compound was classed as inactive in test [5], in test [6] and in test [9].

Turning to `CCC(Cc1ccccc1)(C(=O)c1ccc(N2CCOCC2)cc1)N(C)C` (centres undefined), the Potency entry in test [1], in test [2], in test [3] and in test [7] was “inactive” throughout. For the same compound, in [10], the Potency is 30.6 µM (active). For the same compound, the compound was classed as inactive in test [5] and in test [6].

For the origin of these results see PubChem BioAssay (Tox21).
